Results taken from PubChem BioAssay (Tox21).
Records with an inconclusive call do not appear. Entries that show only a call come without a potency. Unmarked numbers belong to inactive results. Activity calls are given as the source filed them. Unless noted, calls follow the shape of the full dose curve.

Assays:
[1] = qHTS assay to identify small molecule agonists of the peroxisome proliferator-activated receptor delta (PPARd) signaling pathway - cell viability counter screen (AID 743211; active = well fitted curve in the direction sought with a large enough effect in the repeat runs; an effect the other way counts as inactive or inconclusive; also: nearly all actives have a fitted effect of over 55% in size)
How it was run: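 Following 5 h plating at 37 C and 5% CO2, PPARd UAS-bla HEK293H cells took up test compounds for 17 h. Viability was quantified by luminescence 30 min after CellTiter-Glo addition at room temperature.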

[2] = target: Peroxisome proliferator-activated receptor delta (Homo sapiens) (UniProt Q03181); experiment: qHTS assay to identify small molecule agonists of the peroxisome proliferator-activated receptor delta (PPARd) signaling pathway (AID 743212)
Chain of Peroxisome proliferator-activated receptor delta (Homo sapiens) (Q03181 whole entry, looked up): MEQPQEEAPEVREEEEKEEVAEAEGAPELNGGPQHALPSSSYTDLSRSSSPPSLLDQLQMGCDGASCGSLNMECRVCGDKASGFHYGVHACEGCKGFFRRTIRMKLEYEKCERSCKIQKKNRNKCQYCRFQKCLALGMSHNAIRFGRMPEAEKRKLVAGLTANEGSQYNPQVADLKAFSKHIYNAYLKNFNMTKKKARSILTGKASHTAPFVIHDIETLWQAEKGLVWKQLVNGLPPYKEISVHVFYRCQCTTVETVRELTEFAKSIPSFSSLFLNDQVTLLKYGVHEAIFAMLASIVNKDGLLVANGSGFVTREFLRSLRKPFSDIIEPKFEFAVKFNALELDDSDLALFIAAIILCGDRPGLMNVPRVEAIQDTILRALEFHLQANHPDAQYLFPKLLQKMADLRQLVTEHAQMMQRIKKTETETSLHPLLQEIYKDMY
How it was run: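 Tox21 library screened in GeneBLAzer PPARd UAS-bla HEK293H cells. After compound treatment at 37 C, a FRET-based beta-lactamase substrate was applied for 2 h and fluorescence recorded.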

[3] = qHTS assay to identify small molecule antagonists of the peroxisome proliferator-activated receptor delta (PPARd) signaling pathway - cell viability counter screen (AID 743213; active = well fitted curve in the direction sought with a large enough effect in the repeat runs; an effect the other way counts as inactive or inconclusive; also: nearly all actives have a fitted effect of over 50% in size)
How it was run: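 PPARd-bla HEK293H cells were treated with compounds plus agonist L165041 (300 nM final) for 17 h at 37 C. Viability was then read in the same wells by CellTiter-Glo luminescence after 30 min at room temperature.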

[4] = target: Peroxisome proliferator-activated receptor delta (Homo sapiens) (UniProt Q03181); experiment: qHTS assay to identify small molecule antagonists of the peroxisome proliferator-activated receptor delta (PPARd) signaling pathway (AID 743215; active = well fitted inhibition curve with a large enough effect in the signal ratio in the repeat runs, not every such curve was filed as active; the % refers to the signal ratio;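 also: cells stimulated with agonist L165041 at 300 nM final during compound exposure; series mostly up to about 62 µM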)
How it was run: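 Screen format: qHTS, antagonist mode. HEK293H PPARd-bla cells received compound and 300 nM L165041 (final), 17 h, 37 C. Beta-lactamase detected via FRET substrate fluorescence, 2 h, room temperature.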

[5] = target: Bile acid receptor (Homo sapiens) (UniProt Q96RI1); experiment: qHTS assay to identify small molecule agonists of the farnesoid-X-receptor (FXR) signaling pathway (AID 743220; active = well fitted activation curve with a large enough effect in the signal ratio in the repeat runs, not every such curve was filed as active; the % refers to the signal ratio)
Chain of Bile acid receptor (Homo sapiens) (Q96RI1 whole entry, looked up): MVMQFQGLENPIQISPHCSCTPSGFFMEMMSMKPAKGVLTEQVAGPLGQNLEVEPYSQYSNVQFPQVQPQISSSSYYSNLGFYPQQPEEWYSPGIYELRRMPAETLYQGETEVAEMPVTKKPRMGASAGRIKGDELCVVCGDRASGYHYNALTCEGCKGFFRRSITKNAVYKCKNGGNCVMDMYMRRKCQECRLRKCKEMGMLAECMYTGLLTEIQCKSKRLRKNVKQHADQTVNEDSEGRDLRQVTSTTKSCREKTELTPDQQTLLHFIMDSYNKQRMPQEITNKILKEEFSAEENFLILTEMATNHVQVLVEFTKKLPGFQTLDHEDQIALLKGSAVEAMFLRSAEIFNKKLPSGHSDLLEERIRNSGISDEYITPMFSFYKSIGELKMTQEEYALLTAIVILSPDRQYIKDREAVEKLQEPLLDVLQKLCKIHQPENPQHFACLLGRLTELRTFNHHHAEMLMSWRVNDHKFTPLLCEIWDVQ
How it was run: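 FXR-UAS-bla HEK 293T cells carrying a UAS-driven beta-lactamase reporter were plated for 5 h at 37C/5% CO2, then exposed to DMSO-dissolved Tox21 10K compounds for 16 h at 37C. A LiveBLAzer B/G FRET substrate was loaded for 2 h at room temperature before fluorescence reading.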

[6] = qHTS assay to identify small molecule antagonists of the farnesoid-X-receptor (FXR) signaling pathway - cell viability counter screen (AID 743221; active = well fitted cell-killing curve with a large enough effect in the repeat runs, not every such curve was filed as active; also: nearly all actives have a fitted effect of over 50% in size)
How it was run: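 Compound effects on cell number were measured as CellTiter-Glo luminescence in HEK 293T cells expressing FXR-UAS-bla, after 16 h at 37 C with 50 uM CDCA (final).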

[7] = target: Vitamin D3 receptor (Homo sapiens) (UniProt P11473); experiment: qHTS assay to identify small molecule agonists of the vitamin D receptor (VDR) signaling pathway (AID 743222)
Chain of Vitamin D3 receptor (Homo sapiens) (P11473 whole entry, looked up): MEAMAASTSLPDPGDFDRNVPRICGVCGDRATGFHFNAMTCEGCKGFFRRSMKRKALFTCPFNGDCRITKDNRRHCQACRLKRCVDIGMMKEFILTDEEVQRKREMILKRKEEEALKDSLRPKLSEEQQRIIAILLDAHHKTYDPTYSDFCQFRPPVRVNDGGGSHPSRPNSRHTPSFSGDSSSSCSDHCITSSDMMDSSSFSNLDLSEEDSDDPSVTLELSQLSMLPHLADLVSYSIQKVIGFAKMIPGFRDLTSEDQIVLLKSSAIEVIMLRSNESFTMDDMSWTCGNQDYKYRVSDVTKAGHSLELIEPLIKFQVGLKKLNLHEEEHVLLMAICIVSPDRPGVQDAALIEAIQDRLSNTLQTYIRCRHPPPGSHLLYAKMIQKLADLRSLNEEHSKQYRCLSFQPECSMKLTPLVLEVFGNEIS
How it was run: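 Using LiveBLAzer B/G FRET detection, agonism was scored in VDR-bla cells exposed overnight (16 h, 37C) to DMSO-dissolved compounds; substrate incubation was 2 h at room temperature.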

[8] = qHTS assay to identify small molecule agonists of the vitamin D receptor (VDR) signaling pathway - cell viability counter screen (AID 743224; active = well fitted curve in the direction sought with a large enough effect in the repeat runs; an effect the other way counts as inactive or inconclusive; also: series mostly up to about 63 µM; nearly all actives have a fitted effect of over 50% in size)
How it was run: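 Counter screen for cytotoxicity: VDR-bla cells at 2,000 cells/well, 16 h compound exposure, then CellTiter-Glo luminescence after the beta-lactamase measurement.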

[9] = qHTS assay to identify small molecule antagonists of the vitamin D receptor (VDR) signaling pathway - cell viability counter screen (AID 743225; active = well fitted curve in the direction sought with a large enough effect in the repeat runs; an effect the other way counts as inactive or inconclusive; also: nearly all actives have a fitted effect of over 50% in size)
How it was run: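 In this counter screen, VDR-bla HEK 293T cells receive test compound plus 3 nM final calcitriol for 16 h at 37C. Room-temperature steps of 2 h with the beta-lactamase substrate, then 30 min with CellTiter-Glo, precede the luminescence read.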

[10] = qHTS assay to identify small molecule agonists of the NFkB signaling pathway - cell viability counter screen (AID 1159515); also: series mostly up to about 61 µM; nearly all actives have a fitted effect of over 55% in size
How it was run: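 Counter screen run alongside the NFkB-bla agonist assay: ME-180 reporter cells exposed to compounds for 5 hr, then lysed with CellTiter-Glo in the same wells. Luminescence, read after 30 min, reflects viable cells.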

[11] = qHTS assay to identify small molecule agonists of the endoplasmic reticulum stress response signaling pathway (AID 1159516; active = well fitted activation curve with a large enough effect in the signal ratio in the repeat runs, not every such curve was filed as active; the % refers to the signal ratio; also: potency is read from the fitted curve at half-maximal effect)
How it was run: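 For this screen, HeLa cells stably carrying beta-lactamase under the ER stress response element received test compounds, positive controls or DMSO for 5 hr at 37 C; B/G FRET substrate was then added and dual-wavelength emission recorded.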

[12] = qHTS assay to identify small molecule agonists of the endoplasmic reticulum stress response signaling pathway - cell viability counter screen (AID 1159517)
How it was run: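 In parallel with the ESRE reporter read, cytotoxicity was scored by CellTiter-Glo luminescence (30 min, room temperature) on HeLa ESRE-bla cells dosed for 5 hr.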

[13] = qHTS assay to identify small molecule antagonists of the retinoid-related orphan receptor gamma (ROR-gamma) signaling pathway - cell viability counter screen (AID 1159520; active = well fitted curve in the direction sought with a large enough effect in the repeat runs; an effect the other way counts as inactive or inconclusive; also: nearly all actives have a fitted effect of over 50% in size)
How it was run: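 Tet-on ROR gamma CHO cells were given compounds for 2 hr, then doxycycline hyclate at 1 uM final, and incubated 16 hr at 37 C. Viability was measured as ATP content by CellTiter-Glo luminescence.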

[14] = qHTS assay to identify small molecule agonists of the AP-1 signaling pathway - cell viability counter screen (AID 1159525); also: nearly all actives have a fitted effect of over 55% in size
How it was run: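 Same-well cytotoxicity counter screen of the Tox21 10K library in ME-180 cells. The readout is ATP-dependent luminescence after 5 h compound treatment. Data are normalised to DMSO and tetra n-octyl ammonium bromide controls.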

[15] = qHTS assay to identify small molecule agonists of the AP-1 signaling pathway (AID 1159526)
[16] = target: Retinoic acid receptor RXR-alpha (Homo sapiens) (UniProt P19793); experiment: qHTS assay to identify small molecule agonists of the RXR signaling pathway (AID 1159527); also: nearly all actives have a fitted effect of over 35% in size
Chain of Retinoic acid receptor RXR-alpha (Homo sapiens) (P19793 whole entry, looked up): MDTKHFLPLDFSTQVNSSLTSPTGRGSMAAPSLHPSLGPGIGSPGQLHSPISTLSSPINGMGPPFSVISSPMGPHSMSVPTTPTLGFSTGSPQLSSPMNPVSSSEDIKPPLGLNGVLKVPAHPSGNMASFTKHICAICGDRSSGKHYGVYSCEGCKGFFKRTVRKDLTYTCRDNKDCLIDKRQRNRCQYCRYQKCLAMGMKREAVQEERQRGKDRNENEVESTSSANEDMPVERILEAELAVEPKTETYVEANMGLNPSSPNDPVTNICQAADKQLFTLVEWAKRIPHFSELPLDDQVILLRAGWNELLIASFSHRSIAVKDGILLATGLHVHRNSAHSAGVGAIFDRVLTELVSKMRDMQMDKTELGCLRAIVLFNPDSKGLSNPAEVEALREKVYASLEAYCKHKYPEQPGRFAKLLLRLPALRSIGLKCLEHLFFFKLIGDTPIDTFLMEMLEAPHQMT
How it was run: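 Fluorescence ratio readout (460 vs 530 nm) from GeneBLAzer RXR-alpha HEK 293T cells after 16 hr compound treatment; cells seeded 5 hr beforehand in low-serum, charcoal-stripped medium.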

[17] = qHTS assay to identify small molecule agonists of the farnesoid-X-receptor (FXR) signaling pathway - cell viability counter screen (AID 743218; active = well fitted curve in the direction sought with a large enough effect in the repeat runs; an effect the other way counts as inactive or inconclusive; also: nearly all actives have a fitted effect of over 45% in size)
How it was run: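 Same-well cytotoxicity check on FXR-UAS-bla HEK 293T cells: 5 h attachment, 16 h compound at 37 C, CellTiter-Glo luminescence read at room temperature after 30 min.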

[18] = target: Vitamin D3 receptor (Homo sapiens) (UniProt P11473); experiment: qHTS assay to identify small molecule antagonists of the vitamin D receptor (VDR) signaling pathway (AID 743223; active = well fitted inhibition curve with a large enough effect in the signal ratio in the repeat runs, not every such curve was filed as active; the % refers to the signal ratio)
How it was run: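 Beta-lactamase activity in VDR-bla cells is measured by FRET substrate fluorescence (2 h, room temperature) after cells spend 16 h at 37C with test compound and 3 nM final 1alpha,25-dihydroxyvitamin D3.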

## ClCBr
[1]
  Potency: inactive
[2]
  Potency: inactive
[3]
  Potency: inactive
[4]
  Potency: inactive
[5]
  Potency: inactive
[6]
  Potency: inactive
[7]
  Potency: inactive
[8]
  Potency: inactive
[9]
  Potency: inactive
[10]
  Potency: inactive
[11]
  Potency: inactive
[12]
  Potency: inactive
[13]
  Potency: inactive
[14]
  Potency: inactive
[15]
  Potency: inactive
[16]
  Potency: inactive

## C[N+]1(C)[C@@H]2CC[C@H]1CC(OC(=O)C(CO)c1ccccc1)C2 (stereo partly drawn)
[1]
  Potency: inactive
[2]
  Potency: inactive
[3]
  Potency: inactive
[4]
  Potency: inactive
[17]
  Potency: inactive
[6]
  Potency: inactive
[8]
  Potency: inactive
[10]
  Potency: inactive
[11]
  Potency: inactive
[12]
  Potency: inactive
[13]
  Potency: inactive
[14]
  Potency: inactive
[15]
  Potency: inactive
[16]
  Potency: inactive

## O=C(CCCCl)c1ccc(F)cc1
[1]
  Potency: inactive
[3]
  Potency: inactive
[17]
  Potency: inactive
[6]
  Potency: inactive
[9]
  Potency: inactive
[10]
  Potency: inactive
[11]
  Potency: inactive
[12]
  Potency: inactive
[13]
  Potency: inactive
[14]
  Potency: inactive
[15]
  Potency: inactive
[16]
  Potency: inactive

## CC(=O)O.CC(=O)O.CC(=O)O.CC(=O)O.CC(=O)O.CC(=O)O.CC(=O)O.O.O.[Cr].[Cr].[Cr]
[17]
  Potency: inactive
[9]
  Potency: inactive
[10]
  Potency: inactive
[11]
  Potency: inactive
[12]
  Potency: inactive
[13]
  Potency: inactive
[14]
  Potency: inactive
[15]
  Potency: inactive
[16]
  Potency: inactive

## CNN
[3]
  Potency: inactive
[17]
  Potency: inactive
[8]
  Potency: inactive
[9]
  Potency: inactive
[10]
  Potency: inactive
[11]
  Potency: inactive
[12]
  Potency: inactive
[13]
  Potency: inactive
[14]
  Potency: inactive
[15]
  Potency: inactive
[16]
  Potency: inactive

## CC(=O)[O-].CC(=O)[O-].O.O.O.[Pb+2]
[1]
  Potency: inactive
[17]
  Potency: inactive
[6]
  Potency: inactive
[8]
  Potency: inactive
[9]
  Potency: inactive
[10]
  Potency: inactive
[11]
  Potency: 77.6 nM (active)
[12]
  Potency: inactive
[13]
  Potency: inactive
[14]
  Potency: inactive
[15]
  Potency: inactive
[16]
  Potency: inactive

## C#CCO
[1]
  Potency: inactive
[2]
  Potency: inactive
[4]
  Potency: inactive
[17]
  Potency: inactive
[6]
  Potency: inactive
[18]
  Potency: inactive
[8]
  Potency: inactive
[9]
  Potency: inactive
[10]
  Potency: inactive
[11]
  Potency: inactive
[12]
  Potency: inactive
[13]
  Potency: inactive
[14]
  Potency: inactive
[15]
  Potency: inactive
[16]
  Potency: inactive

## CCC1COC(Cn2cncn2)(c2ccc(Cl)cc2Cl)O1 (stereo not drawn)
[1]
  Potency: inactive
[2]
  Potency: inactive
[3]
  Potency: inactive
[4]
  Potency: inactive
[17]
  Potency: inactive
[18]
  Potency: inactive
[8]
  Potency: inactive
[9]
  Potency: inactive
[10]
  Potency: inactive
[11]
  Potency: inactive
[12]
  Potency: inactive
[13]
  Potency: inactive
[14]
  Potency: inactive
[15]
  Potency: inactive

## CC(C)=CCN1CC[C@@]2(C)c3cc(O)ccc3C[C@@H]1[C@@H]2C
[1]
  Potency: inactive
[2]
  Potency: inactive
[3]
  Potency: inactive
[4]
  Potency: inactive
[6]
  Potency: inactive
[7]
  Potency: inactive
[18]
  Potency: inactive
[8]
  Potency: inactive
[9]
  Potency: inactive
[10]
  Potency: inactive
[11]
  Potency: inactive
[12]
  Potency: inactive
[13]
  Potency: inactive
[14]
  Potency: inactive
[15]
  Potency: inactive

## CCNc1nc(NC(C)C(C)C)nc(SC)n1 (stereo not drawn)
[1]
  Potency: inactive
[2]
  Potency: inactive
[3]
  Potency: inactive
[4]
  Potency: inactive
[17]
  Potency: inactive
[6]
  Potency: inactive
[8]
  Potency: inactive
[9]
  Potency: inactive
[10]
  Potency: inactive
[11]
  Potency: inactive
[12]
  Potency: inactive
[13]
  Potency: inactive
[14]
  Potency: inactive
[15]
  Potency: inactive
[16]
  Potency: inactive
